Results published in the supplement of paper PMC8728848.
This is one part of a sample in which the strongest signals are shown more often than they occur.

Experiments:
Test in all cases: glycan array binding signal (z-score within array); higher = stronger binding
Conditions in all cases: glycan notation: IUPAC condensed, linker removed
[1] = molecular target: GlcNAc(a1-4)Gal(b1-4)GalNAc
Outline: (§1)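 Columns mapping to the same glycan were averaged after glycan names were converted to IUPAC-condensed notation. The data come from 3228 arrays in the Consortium for Functional Glycomics database, limited to those with an available protein sequence. Binding is reported as a within-array Z-score averaged across arrays of one protein sequence and across linkers.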

[2] = molecular target: GlcNAc(a1-4)Gal(b1-4)GlcNAc(b1-3)Gal(b1-4)GlcNAc(b1-3)Gal(b1-4)GlcNAc
Outline: as §1

[3] = molecular target: GlcNAc(b1-2)[GlcNAc(b1-4)]Man(a1-3)[GlcNAc(b1-4)][GlcNAc(b1-2)[GlcNAc(b1-6)]Man(a1-6)]Man(b1-4)GlcNAc(b1-4)[Fuc(a1-6)]GlcNAc
Outline: as §1

[4] = molecular target: GlcNAc(b1-2)[GlcNAc(b1-6)]Man(a1-6)[GlcNAc(b1-2)Man(a1-3)]Man(b1-4)GlcNAc(b1-4)[Fuc(a1-6)]GlcNAc
Outline: as §1

[5] = molecular target: GlcNAc(b1-3)Gal(b1-4)GlcNAc(b1-3)Gal(b1-4)GlcNAc
Outline: as §1

[6] = molecular target: GlcNAc(b1-3)Gal(b1-4)GlcNAc(b1-3)Gal(b1-4)GlcNAc(b1-2)Man(a1-3)[GlcNAc(b1-3)Gal(b1-4)GlcNAc(b1-3)Gal(b1-4)GlcNAc(b1-2)Man(a1-6)]Man(b1-4)GlcNAc(b1-4)[Fuc(a1-6)]GlcNAc
Outline: as §1

[7] = molecular target: GlcNAc(b1-3)Gal(b1-4)GlcNAc(b1-3)Gal(b1-4)GlcNAc(b1-2)[GlcNAc(b1-3)Gal(b1-4)GlcNAc(b1-3)Gal(b1-4)GlcNAc(b1-6)]Man(a1-6)[GlcNAc(b1-3)Gal(b1-4)GlcNAc(b1-3)Gal(b1-4)GlcNAc(b1-2)Man(a1-3)]Man(b1-4)GlcNAc(b1-4)[Fuc(a1-6)]GlcNAc
Outline: as §1

[8] = molecular target: GlcNAc(b1-4)GlcNAc(b1-4)GlcNAc(b1-4)GlcNAc(b1-4)GlcNAc
Outline: as §1

[9] = molecular target: Man(a1-2)Man(a1-3)[Man(a1-2)Man(a1-6)]Man
Outline: as §1

[10] = molecular target: Man(a1-2)Man(a1-3)[Man(a1-2)Man(a1-6)]Man(a1-6)[Man(a1-2)Man(a1-2)Man(a1-3)]Man
Outline: as §1

[11] = molecular target: Man(a1-3)[Man(a1-6)]Man(a1-6)[Man(a1-2)Man(a1-3)]Man(b1-4)GlcNAc(b1-4)GlcNAc
Outline: as §1

[12] = molecular target: Man(a1-3)[Man(a1-6)]Man(a1-6)[Man(a1-3)]Man
Outline: as §1

[13] = molecular target: Man(a1-6)Man
Outline: as §1

[14] = molecular target: Neu5Ac(a2-3)Gal(b1-4)GlcNAc(b1-3)Gal(b1-4)GlcNAc(b1-3)Gal(b1-4)GlcNAc(b1-2)Man(a1-3)[Neu5Ac(a2-3)Gal(b1-4)GlcNAc(b1-3)Gal(b1-4)GlcNAc(b1-3)Gal(b1-4)GlcNAc(b1-2)Man(a1-6)]GalNAc
Outline: as §1

[15] = molecular target: Neu5Ac(a2-3)Gal(b1-4)GlcNAc(b1-3)Gal(b1-4)GlcNAc(b1-3)[Neu5Ac(a2-3)Gal(b1-4)GlcNAc(b1-3)Gal(b1-4)GlcNAc(b1-6)]GalNAc
Outline: as §1

[16] = molecular target: Neu5Ac(a2-3)Gal(b1-4)GlcNAc(b1-3)[Neu5Ac(a2-3)Gal(b1-4)GlcNAc(b1-6)]GalNAc
Outline: as §1

[17] = molecular target: Neu5Ac(a2-3)Gal(b1-4)GlcNAc(b1-6)[Gal(b1-3)]GalNAc
Outline: as §1

[18] = molecular target: Neu5Ac(a2-3)Gal(b1-4)[Fuc(a1-3)]GlcNAc(b1-2)Man
Outline: as §1

[19] = molecular target: Neu5Ac(a2-6)Gal(b1-3)GlcNAc(b1-3)[Gal(b1-4)GlcNAc(b1-6)]Gal(b1-4)Glc
Outline: as §1

[20] = molecular target: Neu5Ac(a2-6)Gal(b1-4)GlcNAc
Outline: as §1

[21] = molecular target: Neu5Ac(a2-6)Gal(b1-4)GlcNAc(b1-2)Man(a1-6)Man(b1-4)GlcNAc(b1-4)GlcNAc
Outline: as §1

[22] = molecular target: Neu5Ac(a2-6)Gal(b1-4)GlcNAc(b1-3)Gal(b1-4)GlcNAc(b1-3)[Neu5Ac(a2-6)Gal(b1-4)GlcNAc(b1-3)Gal(b1-4)GlcNAc(b1-6)]GalNAc
Outline: as §1

[23] = molecular target: Neu5Ac(a2-6)Gal(b1-4)GlcNAc(b1-3)Gal(b1-4)GlcNAc(b1-6)[Gal(b1-3)]GalNAc
Outline: as §1

[24] = molecular target: Neu5Ac(a2-6)Gal(b1-4)GlcNAc(b1-6)[Gal(b1-3)GlcNAc(b1-3)]Gal(b1-4)Glc
Outline: as §1

[25] = molecular target: Neu5Ac(a2-6)GalNAc
Outline: as §1

[26] = molecular target: Neu5Ac(a2-6)GalNAc(b1-4)GlcNAc
Outline: as §1

[27] = molecular target: Neu5Ac(a2-6)GalNAc(b1-4)GlcNAc6S
Outline: as §1

[28] = molecular target: Neu5Ac(a2-6)GlcNAc(b1-4)GlcNAc
Outline: as §1

[29] = molecular target: Neu5Ac(a2-8)Neu5Ac(a2-3)Gal(b1-4)Glc
Outline: as §1

B1: Aap brpt (Staphylococcus epidermidis) (protein)
chain: VDGDPITSTEEIPFDKKREFDPNLAPGTEKVVQKGEPGTKTITTPTTKNPLTGEKVGEGEPTEKITKQPVDEIVHYGGEEIKTGHKDEFDPNAPKGSQTTQPGKPGVKNPDTGEVVTPPVDDVTKYGPVDGDPITSTEEIPFDKKREFDPNLAPGTEKVVQKGEPGTKTITTPTTKNPLTGEKVGEGEPTEKITKQPVDEIVHYGGEEIKPGHKDEFDPNAPKGSQEDVPGKPGVKNPDTGEVVTPPVDDVTKYGPVDGDSITSTEEIPFDKKREFDPNLAPGTEKVVQKGEPGTKTITTPTTKNPLTGEKVGEGEPTEKITKQPVDEIVHYGGEQIPQGHKDEFDPNAPVDSKTEVPGKPGVKNPDTGEVVTPPVDDVTKYGPVDGDSITSTEEIPFDKKREFDPNLAPGTEKVVQKGEPGTKTITTPTTKNPLTGEKVGEGKSTEKVTKQPVDEIVEYGPTK
glycan array binding signal (z-score) [1]: -1.15 | glycan array binding signal (z-score) [2]: 0.541 | glycan array binding signal (z-score) [3]: 0.314 | glycan array binding signal (z-score) [4]: -0.222 | glycan array binding signal (z-score) [5]: -0.363 | glycan array binding signal (z-score) [6]: 2.65 | glycan array binding signal (z-score) [7]: 3.02 | glycan array binding signal (z-score) [8]: -1.51 | glycan array binding signal (z-score) [9]: -0.923 | glycan array binding signal (z-score) [10]: 2.59 | glycan array binding signal (z-score) [11]: 2.29 | glycan array binding signal (z-score) [12]: -1 | glycan array binding signal (z-score) [13]: 1.21 | glycan array binding signal (z-score) [14]: 1.19 | glycan array binding signal (z-score) [15]: 0.565 | glycan array binding signal (z-score) [16]: 0.328 | glycan array binding signal (z-score) [17]: -0.96 | glycan array binding signal (z-score) [18]: 0.096 | glycan array binding signal (z-score) [19]: -0.86 | glycan array binding signal (z-score) [20]: -0.403 | glycan array binding signal (z-score) [21]: -0.15 | glycan array binding signal (z-score) [22]: 2.85 | glycan array binding signal (z-score) [23]: 2.73 | glycan array binding signal (z-score) [24]: 0.258 | glycan array binding signal (z-score) [25]: 1.84 | glycan array binding signal (z-score) [26]: 0.115 | glycan array binding signal (z-score) [27]: -0.313 | glycan array binding signal (z-score) [28]: 2.43 | glycan array binding signal (z-score) [29]: -0.002
